Among the data in PubChem BioAssay (NCI) are growth inhibition values, retold here.

Compounds without any hit were thinned out: in the full panel of roughly 79,000, 15% have a hit. A number with no mark means an inactive call. Calls of active or inactive are those of the source. No stated cut-off is given here; in the data, active means growth inhibition above about 70%; inactive means the rest.

Assay [1] is described as follows: NCI Yeast Anticancer Drug Screen. Data for the rad50 strain (AID 155).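 Further: 0% = growth of vehicle-only cultures of the same strain.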 As to conditions: S. cerevisiae rad50 strain growth inhibition; at 50.0 µM; active compounds read high. An outline of the steps:
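Readout: growth inhibition relative to vehicle-treated cultures. Compound exposure was carried out in a genetically defined yeast strain deficient in DNA damage repair.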

Assay [2] can be described thus: NCI Yeast Anticancer Drug Screen. Data for the mec2-1 strain (AID 157). As to conditions: S. cerevisiae mec2-1 strain, at 50.0 µM, active compounds read high. In a few lines:
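Yeast mec2-1 mutant treated with compound. Readout: growth inhibition vs vehicle controls.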

Assay [3] in a line: NCI Yeast Anticancer Drug Screen. Data for the sgs1 mgt1 strain (AID 161).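 Further: 0% = growth of cultures given vehicle only.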 The conditions noted are these: S. cerevisiae sgs1 mgt1 strain, at 50.0 µM, active compounds read high. In a few lines:
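Test agents were incubated with a DNA-repair-mutant yeast strain. Growth was then read and compared against vehicle-treated controls.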

A short description of assay [4]: NCI Yeast Anticancer Drug Screen. Data for the cln2 rad14 strain (AID 165).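 Further: 0% = growth equal to vehicle treated cultures.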 The conditions noted are these: S. cerevisiae cln2 rad14 strain, at 50.0 µM, active compounds read high. In a few lines:
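cln2 rad14 yeast strain; compound exposure; growth inhibition read vs vehicle controls.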

Assay [5] is described as follows: NCI Yeast Anticancer Drug Screen. Data for the bub3 strain (AID 167). As to conditions: S. cerevisiae bub3 mutant strain, at 50.0 µM, active compounds read high. An outline of the steps: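 Readout: yeast growth inhibition, expressed relative to vehicle-only wells. The test organism is a mutant strain from a panel with lesions in DNA repair or checkpoint genes.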
Assay [6] in a line: NCI Yeast Anticancer Drug Screen. Data for the mlh1 rad18 strain (AID 175). As to conditions: S. cerevisiae mlh1 rad18 strain growth inhibition; at 50.0 µM; active compounds read high. In a few lines:
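Yeast w/ defined DNA-repair lesions; compound exposure; growth vs vehicle controls → % inhibition.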

For the compound `CC(=O)Nc1cc(F)c(N=Nc2ccc(F)cc2)c(F)c1`, the growth inhibition was 5.3% in assay [1]; -0.6% in assay [2]; 13.4% in assay [3]; -36.9% in assay [4]; -16.1% in assay [5]; 3.45% in assay [6].
`COC1=CC(=C(\C#N)c2ccc(Cl)cc2)/C=CC/1=N/O`: the growth inhibition was 20.1% in assay [1]; 11.6% in assay [2]; 3.85% in assay [3]; -7.25% in assay [4]; 5.75% in assay [5]; 21.9% in assay [6].
Regarding `C/C(=N\N=Nc1ccc(N(C)C)cc1)c1ccccc1`, the growth inhibition in assay [1] was 1.6%; in assay [2] it was -3.3%; in assay [3] it was -5.25%; in assay [4], 15.9%; in assay [5], 29.2%; in assay [6], 9.1%.
`CC1(C)CC(Nc2ccccc2)=CC(=Nc2ccccc2)S1`: the growth inhibition is -13.1% in assay [1]; -11.2% in assay [2]; -3.55% in assay [3]; -25.2% in assay [4]; -32.5% in assay [5]; -14.2% in assay [6].
Take `COC1/C=C/OC2(C)Oc3c(C)c(O)c4c(c3C2=O)C(N)=C(Nc2ccccc2)C(=NC(=O)C(C)=CC=CC(C)C(O)C(C)C(O)C(C)C(OC(C)=O)C1C)C4=O` (stereo unspecified): the growth inhibition was 15.5% in assay [1]; 45.5% in assay [2]; 41.9% in assay [3]; 46.5% in assay [4]; 16.9% in assay [5]; 39.9% in assay [6].
For the compound `Cc1ncc(CSc2ccccc2N)c(CO)c1O`, the growth inhibition in assay [1] is -10.8%; in assay [2], -10.1%; in assay [3], -22.5%; in assay [4] it was 48.2%; in assay [5], 5.5%; in assay [6], -4.55%.
Turning to `CCn1c(SCC(=O)N/N=C/c2ccccc2)nc2ccccc2c1=O`, the growth inhibition in assay [1] was 5.65%; in assay [2], 6.95%; in assay [3], 3.8%; in assay [4], -4.55%; in assay [5], -1.3%; in assay [6], -33.7%.
As to `O=C1/C(=C/c2cccc3ccccc23)Cc2ccccc21`, the growth inhibition in assay [1] is -6.55%; in assay [2], -25.6%; in assay [3], -11.6%; in assay [4], -5.65%; in assay [5], 18.1%; in assay [6], 7.7%.
Regarding `CC(C)C1=CC23CCC4C(C)(C(=O)O)CCCC4(C)C2CC1C1C(=O)N(CCCN(C)C)C(=O)C13` (stereo unspecified), the growth inhibition was 98.8% (active) in assay [1]; 99% (active) in assay [2]; 99% (active) in assay [3]; 98.2% (active) in assay [4]; 98% (active) in assay [5]; 98.6% (active) in assay [6].
In the case of `CCc1ccc(Cc2ccc(CC)c(NC(=O)C(=O)C3NC(=S)NC3=O)c2CC)c(CC)c1NC(=O)C(=O)C1NC(=S)NC1=O` (stereo unspecified), the growth inhibition is -5.2% in assay [1]; -9.5% in assay [2]; 5.25% in assay [3]; 5.1% in assay [4]; 3.85% in assay [5]; -3.65% in assay [6].
For `O=[N+]([O-])c1ccc(-c2nnc(C34CC5CC(CC(C5)C3)C4)o2)cc1`, the growth inhibition is -26.7% in assay [1]; -1.2% in assay [2]; -13.4% in assay [3]; -5.9% in assay [4]; -11.2% in assay [5]; -30.1% in assay [6].
Take `CCOc1ccc2ccccc2c1`: the growth inhibition in assay [1] is -28.2%; in assay [2], 0.7%; in assay [3] it was 1.25%; in assay [4], -49.5%; in assay [5], -3.15%; in assay [6], -19.7%.
As for `COc1ccc(C(=O)C[C@H]2CCC[C@@H](CC(=O)c3ccc(OC)cc3)N2C)cc1`, the growth inhibition was 14.4% in assay [1]; 5.05% in assay [2]; 5.05% in assay [3]; 12% in assay [4]; 0.25% in assay [5]; 8.1% in assay [6].
Turning to `CC(=O)OC1CCC2=C3CCC4(C)C(=O)CCC4C3C(O)C2(C)C1` (stereo unspecified), the growth inhibition is 0.05% in assay [1]; -2% in assay [2]; -5.3% in assay [3]; -5.2% in assay [4]; -14.3% in assay [5]; -9.5% in assay [6].
`O=C(O)CNC(=O)c1cccc(Cl)c1`: the growth inhibition in assay [1] is 12.4%; in assay [2], 12.3%; in assay [3], 14.7%; in assay [4] it was 13.3%; in assay [5], 16.9%; in assay [6] it was 14.6%.
As for `Cc1cccc(NC(=O)/C=C/c2ccccc2)n1`, the growth inhibition in assay [1] was 6.15%; in assay [2], -26.5%; in assay [3], -4.3%; in assay [4] it was -81.3%; in assay [5], 9.15%; in assay [6], -22.4%.
As to `COC(=O)c1cc2ccccc2cc1Nc1ccc2ccccc2c1`, the growth inhibition is 2.25% in assay [1]; 4.7% in assay [2]; 5.25% in assay [3]; -10.3% in assay [4]; -0.7% in assay [5]; 7.3% in assay [6].
On to `CCCC1(CCC)CNC(=O)NC1`, for which the growth inhibition in assay [1] is 0.45%; in assay [2] it was -3.9%; in assay [3], -5.1%; in assay [4] it was -11.1%; in assay [5], 1.5%; in assay [6] it was -10.8%.
With `CN(C)CCNCCN`, the growth inhibition in assay [1] is 4%; in assay [2], -28.4%; in assay [3] it was -6.2%; in assay [4], -1.55%; in assay [5], -9.75%; in assay [6], -15.6%.
In the case of `Clc1ccc2sc3c(c2c1)CCNC3`, the growth inhibition was 2.8% in assay [1]; 0.1% in assay [2]; -6.75% in assay [3]; -31.4% in assay [4]; -26% in assay [5]; 13.6% in assay [6].
With `C=C1OC(=O)C(N)=C1C(C)=O`, the growth inhibition is -2.65% in assay [1]; 23.7% in assay [2]; 9.05% in assay [3]; -5.2% in assay [4]; 3.9% in assay [5]; 12.4% in assay [6].
